Screening results from PubChem.
Many of the other results were omitted from the sample, so hits are more common in it than they were.
GALR2 blocker = blocks the human galanin receptor 2 | GALR2-expressing cells, antagonist mode | 140,000 tested, 0.39% active | O43603 | inhibition, % at 4 µM; in the data active means inhibition above about 27%;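 further: cells stimulated with galanin 1-16 at roughly its EC80; 0% = agonist challenge control and 100% = basal control without agonist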
S1P2 blocker = blocks the human S1P2 receptor; cell-based S1P2 antagonist assay, inhibition at 5 uM; inhibition, % at 5 µM; 97,000 tested, 0.21% active; AID 736; in the data active means inhibition above about 45%;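 further: CRE beta-lactamase reporter cells expressing human S1P2 stimulated with S1P; 0% = agonist at EC80 alone and 100% = agonist plus reference antagonist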
Target sequence (O95136 whole entry, looked up): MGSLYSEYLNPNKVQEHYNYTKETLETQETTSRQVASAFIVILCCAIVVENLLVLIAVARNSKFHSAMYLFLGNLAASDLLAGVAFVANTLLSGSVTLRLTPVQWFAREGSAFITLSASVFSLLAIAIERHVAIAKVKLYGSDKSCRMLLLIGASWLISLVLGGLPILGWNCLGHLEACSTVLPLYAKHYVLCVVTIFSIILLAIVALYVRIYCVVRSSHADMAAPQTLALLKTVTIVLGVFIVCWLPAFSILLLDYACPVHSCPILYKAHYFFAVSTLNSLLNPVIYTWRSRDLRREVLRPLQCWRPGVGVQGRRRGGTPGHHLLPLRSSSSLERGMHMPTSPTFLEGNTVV
GALR2 agonist = GALR2 (human) receptor agonism; GALR2-expressing cells, agonist activation read-out; activation, % (no concentration beside the values); 140,000 tested, 0.48% active; AID 803; in the data active means activation above about 5%, passing the limit was not always enough;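 further: 0% = vehicle buffer wells and 100% = reference agonist at full effect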
PostGolgi ctrl = growth of the yeast control strain, post-Golgi counter-screen | AID 738 | efflux-deficient yeast background strain, growth absorbance A615, 16 h | inhibition, % at 10 µM | 98,000 tested, 5% active
S1P2 ag = activates the human S1P2 receptor. O95136. S1P2-expressing cell line, agonist reporter read-out. activation, % at 4.5 µM. 97,000 tested, 0.46% active. AID 729; in the data active means activation above about 16%;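 further: 0% = vehicle low control and 100% = maximal reference agonist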
PostGolgi yeast = growth inhibition of a yeast mutant, post-Golgi transport screen. inhibition, % at 10 µM. 98,000 tested, 0.9% active. AID 739. post-Golgi transport phenotypic cell assay;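 further: yeast cells grown in 1536-well plates; yeast grown about 18 h at 30C before absorbance read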
The depositor's hits bear a star; x = no result given. Unless noted, no stated cut-off is given here; in the data, active means inhibition above about 30%; inactive means the rest.

SMILES	GALR2 blocker	S1P2 blocker	GALR2 agonist	PostGolgi ctrl	S1P2 ag	PostGolgi yeast
CC1(C)CC2CC(C)(CN2C(=O)COc2cccc3ccccc23)C1 (configuration not stated)	5	-7	-2	46*	-3	-7
O=C(Nc1ccc(F)cc1)c1sc2cc(C(F)(F)F)cnc2c1-c1cccs1	0	84*	0	8	-5	-7
Cc1ccc(NC(=O)Nc2cccs2)cc1	16	x	-1	38*	x	3
O=C1CCCC2=C1C(c1ccccc1)CC(=O)N2c1ccccc1 (configuration not stated)	-5	15	-1	35*	-4	-2
Cc1cccc(C(=O)N[C@H](C(=O)OCC(=O)NC2CCS(=O)(=O)C2)C(C)C)c1 (some centres not stated)	7	x	-2	x	x	x
Cc1c(Cl)cccc1NC(=O)c1ccc(OCC(=O)NCc2ccccc2)cc1	0	x	0	x	x	x
C/C(=N\OC(=O)NC1CCCCC1)c1sc(-c2ccccc2)nc1C	-2	-9	0	34*	-10	-2
COc1ccc(C(=O)CSc2nnc(CN3CCCCC3)n2-c2ccc(Cl)cc2)cc1OC	-8	x	0	x	x	x
O=C(Nc1ccc(C(F)(F)F)cc1Cl)c1ccc(Cn2cc(Br)cn2)o1	-2	-9	-2	39*	1	-1
COc1ccc(Cl)cc1S(=O)(=O)N1CCN(Cc2ccc3c(c2)OCO3)CC1	-10	18	0	15	-1	-4
CCc1nc(SCC(=O)c2ccc(Cl)s2)c2oc3ccccc3c2n1	-3	-23	-1	22	0	-2
Cc1cc(NC(=S)NC(=O)c2ccccc2)ccc1-c1cc2ccccc2oc1=O	7	x	-1	x	x	x
Cc1occc1C(=O)NNC(=S)Nc1cccc([N+](=O)[O-])c1	13	-1	-2	0	-5	-5
O=C(Nc1cc(Cl)cc(Cl)c1)c1cccc(OC(F)F)c1	5	-5	-1	33*	-3	59*
O=C(NCCC1=CCCCC1)C(=O)c1c[nH]c2ccccc12	13	x	-2	x	x	x
O=C(CCC(=O)c1cccs1)NCC(=O)Nc1ccc(F)c(F)c1F	0	x	0	x	x	x
Clc1ccc(OCc2nnc(SCc3nnc(-c4ccccc4)o3)o2)c(Cl)c1	-3	5	-3	41*	-8	5
CC(C)c1nc(N2CCOCC2)c(C#N)c2c1CCCC2	-6	-3	-1	10	0	-5
COC(=O)C1=CN(Cc2cccs2)C=C(C(=O)OC)C1c1cccc(OC)c1OC	-10	-9	1	2	21*	3
CC12CCC(C(=O)Nc3ccccc3Cl)(C(Br)C1=O)C2(C)C (configuration not stated)	5	x	-2	x	x	x
O=C1C2CC=CCC2C(=O)N1c1n[nH]c(CCc2ccccc2)n1 (configuration not stated)	-17	-15	-1	10	-6	34*
Cc1nn(-c2nc3ccccc3s2)c(N)c1-c1ccc(Cl)cc1	0	31	-2	x	-1	x
CCCOc1ccccc1N/C(=N/c1nc(C)cc(C)n1)NC(=O)COc1ccc(OC)cc1	-3	-32	1	7	9	40*
CNc1nc(Nc2ccc(Br)cc2)nc(N)c1[N+](=O)[O-]	7	x	5.3*	x	x	x
CO/N=C(\c1nonc1N)N1CCN(c2ccc([N+](=O)[O-])cc2Cl)CC1	-2	-2	-2	32*	-6	0
SMILES	GALR2 blocker	S1P2 blocker	GALR2 agonist	PostGolgi ctrl	S1P2 ag	PostGolgi yeast
CC(C)(C)C1=C(C#N)C(c2ccc3c(c2)OCO3)C(C#N)=C(N)O1 (configuration not stated)	1	4	-1	-1	-4	3
COC(=O)c1ccc(NC(=O)CN2CCN(c3ccc(Cl)cc3)CC2)cc1	0	x	-2	16	x	44*
O=C(NCCN1C(=O)S/C(=C\c2ccc(OC(F)F)cc2)C1=O)c1cnccn1	3	x	0	x	x	x
O=C(Nc1ccccn1)c1nc(-c2ccccc2)n(-c2ccccc2)n1	-9	x	-1	x	x	x
COc1ccc(S(=O)(=O)N2CCN(Cc3ccc4c(c3)OCO4)CC2)c2ccccc12	7	-8	-1	35*	-4	-7
Cc1cccc(OC(=O)n2c(=S)oc3cc(Cl)ccc32)c1	-6	x	-1	x	x	x
C(=C\c1ccccc1)/CSc1nnc(-c2cccnc2)o1	-7	5	0	33*	-3	-9
COc1cccc(C2CN(c3ccc(F)cc3F)N=C2c2cccs2)c1OC (configuration not stated)	-10	-50	41*	x	44*	x
COc1cccc(NC(=O)c2cccc(OC)c2OC)c1	20	-12	-1	48*	-2	-9
CC1CCN(S(=O)(=O)c2ccc3[nH]c(=O)cc(C(=O)O)c3c2)CC1	-11	12	-1	31*	0	-15
Cc1ccc(-n2c(Cc3cccn3C)nnc2SCC(=O)NCc2ccc3c(c2)OCO3)cc1	-1	3	-2	32*	-5	7
COc1ccc(/C=C/c2ccncc2)c2ccccc12	-13	-33	-1	43*	3	-1
O=c1cc(-c2ccccc2)[nH]c2cc(Cl)ccc12	16	x	-1	x	x	x
O=C(Nn1c(C2CCCCC2)nc2ccccc2c1=O)c1ccc([N+](=O)[O-])cc1Cl	18	x	-1	x	x	x
CSc1ncc(Cl)c(C(=O)Nc2nnc(SC)s2)n1	13	7	-2	29	-5	-8
O=C(N/N=C/c1cccc(OCc2ccccc2)c1)c1cccs1	1	0	-1	37*	-4	9
Clc1cccc(-c2cc3nc4c(c(NCc5ccco5)n3n2)CCCC4)c1	-4	7	-2	55*	-12	-7
COc1cc(/C=N/Nc2nc(Nc3ccccc3)nc(-n3nc(C)cc3C)n2)cc(OC)c1OC	7	x	8.1*	x	x	x
Cn1c(=O)n(C/C=C/c2ccccc2)c(=O)c2c1nc1n2CCCN1c1ccc(F)cc1	2	x	0	31*	x	2
COC(=O)c1c(CSc2ccc(C)c(C)c2)noc1C(=O)NCc1ccc(OC)cc1	-26	0	0	21	-4	1
CN1C(=O)CSc2ccc(NC(=O)N3CCN(c4ccccn4)CC3)cc21	2	x	0	x	x	x
CC1CCN(C(=O)CSCC(=O)Nc2nc(-c3cccs3)cs2)CC1	13	x	-1	65*	x	-1
Cc1ccc(NC(=O)CCc2ccc(S(=O)(=O)NC3CCCCC3)cc2)cc1	14	-5	-2	6	-6	-12
Cn1c(=N)c(S(=O)(=O)c2ccccc2)cc2c(=O)n3ccccc3nc21	-9	-57	3	5	22*	1
CSc1nnc(CSc2cc(C)nc(N(C)C)n2)o1	-8	x	-1	x	x	x
Cc1ccc(NC(=O)c2sccc2SCc2cccc(C(F)(F)F)c2)cc1	-17	8	-1	13	-2	-1
